This is a sample that favours compounds with a hit; in the whole collection about 4.6% have one here.
D1 antagonist = antagonists of human D1 dopamine receptor; P21728; HEK293 TREx D1 cells, calcium flux, dopamine EC80; active compounds read low; activity change, negative = inhibition, % at 10 µM; 360,000 compounds, 3.2% hits; in the data active = activity change below about -30%; note: % is set by controls: 0 for no effect and ±100 for the full control effect
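Tetracycline-induced HEK293 Trex D1 cells, force-coupled to calcium, dye-loaded; compounds added and read 180 s, then EC80 dopamine added and calcium flux tracked kinetically another 180 s.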
TRHR PAM = allosterically enhances the human TRH receptor | 360,000 compounds, 0.66% hits | AID 493056 | enhancement, % at 2 µM | TRHR cells, fluo-8 calcium fluorescence, EC20 TRH enhancement | P34981; in the data active = enhancement above about 30%; note: 0% is about no effect
Target sequence (P34981 whole entry, looked up): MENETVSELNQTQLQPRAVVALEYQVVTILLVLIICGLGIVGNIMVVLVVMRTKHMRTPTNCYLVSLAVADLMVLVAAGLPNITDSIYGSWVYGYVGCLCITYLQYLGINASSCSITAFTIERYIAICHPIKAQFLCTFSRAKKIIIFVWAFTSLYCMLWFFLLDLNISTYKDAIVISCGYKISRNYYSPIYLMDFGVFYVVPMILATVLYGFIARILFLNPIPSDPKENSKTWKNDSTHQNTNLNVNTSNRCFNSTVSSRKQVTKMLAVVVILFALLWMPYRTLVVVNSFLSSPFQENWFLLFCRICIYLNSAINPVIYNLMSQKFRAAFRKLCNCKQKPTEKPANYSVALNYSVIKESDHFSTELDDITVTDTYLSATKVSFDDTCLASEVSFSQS
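TRHR-expressing cells loaded with fluo-8 calcium dye were read kinetically (ex 480/em 530) during compound addition, then stimulated with an EC20 of TRH (10 nM final). Enhancement of the Gq-mediated intracellular calcium response was scored.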
D1 PAM = human D1 dopamine receptor positive modulation. 360,000 compounds, 0.036% hits. AID 504651. P21728. HEK293 TREx D1 cells, calcium flux, dopamine EC20 potentiation. potentiation, % at 10 µM; in the data active = potentiation above about 30%; note: 0% is about no effect
TRHR agonist = agonists of human TRH receptor | AID 493084 | P34981 | TRHR cells, calcium flux fluo-8, FDSS agonist mode | 360,000 compounds, 0.18% hits | activation, % at 2 µM; note: 0% is about no effect
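Steps: seed TRHR cells overnight; add fluo-8 no-wash Ca dye, RT 30 min–1.5 h; record 10 s baseline; pin-transfer compounds; monitor fluorescence 1 cycle/s for the agonist window. Calcium increases flag candidate agonists.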
D1 agonist = activates the human D1 dopamine receptor | P21728 | HEK293 T-REx D1 cells, calcium flux, agonist mode | activation, % at 2 µM | 360,000 compounds, 1% hits; note: 0% is about no effect
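Inducible HEK293 T-REx D1 cells, force-coupled to calcium signalling, were plated at 4000 cells/well with tetracycline and held overnight at 30 C. After no-wash calcium dye loading, compound-evoked calcium rise over 180 s flagged agonists.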
* marks the source's active call; other numbers are inactive results; . = no result shown; ! = not active in a repeat. Cut-off read from the data, not from the text of the source, unless noted: active = activation above about 30%; inactive = the rest.

SMILES	D1 antagonist	TRHR PAM	D1 PAM	TRHR agonist	D1 agonist
COc1ccc(C(=O)O)cc1NC(=S)NC(=O)CSc1ccc(Cl)cc1	-74*	-3	-3	0	3
N#CCC(=O)Nc1ccc(C(=O)NCC(c2ccco2)N2CCCCC2)cc1 (stereo unspecified)	2	38*	1	1	4
CC(=O)NS(=O)(=O)c1ccc(NC(=O)C2c3ccccc3Oc3ccccc32)cc1	-8	33*	0	2	0
CCN1CC2=C(OC(N)=C(C#N)C2c2ccccc2)/C(=C\c2ccccc2)C1 (stereo unspecified)	-73*	-2	-5	0	2
N=C1/C(=C/c2cccn2Cc2ccc(F)cc2)C(=O)N=C2SC=CN12	3	-1	2	-1	0
CN1CCN(/N=C/c2ccc(-c3ccc([N+](=O)[O-])cc3Cl)o2)CC1	-8	4	-9	12	52*
COc1ccc(CNCc2ccc3c(c2)n(C)c(=O)n3C)cc1	3	2	0	1	3
COc1ccc(OC)c(NC(=O)c2[nH]c(C)c(C(C)=O)c2C)c1	10	-1	-6	0	-1
O=C(Nc1cccc(Cl)c1)c1c(NC(=O)C(F)(F)F)sc2c1CCCC2	-35*	-8	-3	5	16
Cc1ccc(NC2=C(Cl)C(=O)c3ccccc3C2=O)cc1	-58*	-11	-8	0	10
COc1ccc(CCNC(=O)CC(=O)NCCc2ccc(OC)cc2)cc1	-1	-3	-11	0	4
CCCS(=O)(=O)N1CCCC(C(=O)NCCCN2CCN(c3ccccc3F)CC2)C1 (stereo unspecified)	-38*	9	-6	0	2
O=[N+]([O-])c1ccc(/C=C/C2=NN(c3ccccc3)C(c3ccco3)C2)cc1 (stereo unspecified)	-68*	-3	-1	0	213*
CCN(CC)CCn1c(C)nc2ccccc21	-10	-2	-5	1	5
CSC1=NSC2=NC(=O)/C(=C/c3coc4ccccc4c3=O)C(=N)N12	-4	14	0	78*	275*
COc1ccccc1NS(=O)(=O)c1ccc(C(=O)NCc2ccncc2)cc1	-26	3	6	0	-1
O=C(O)CCN1c2ccccc2Sc2ccccc21	13	-8	1	-1	3
O=S(=O)(c1ccc2c(c1)OCCO2)N1CCN(S(=O)(=O)c2cc(F)c(Br)cc2F)CC1	1	-4	3	-2	1
COc1ccc(CCNC(=O)COc2ccc(N(C)S(=O)(=O)c3ccc(C)cc3)cc2)cc1	-31*	-6	2	0	16
CCc1ccccc1NC(=O)CN1C(=O)COc2ccc(S(=O)(=O)N3CCCCCC3)cc21	-46*	1	-2	0	4
c1ccc(Cc2nnc3sc(-c4ccncc4)nn23)cc1	-33*	6	3	0	2
CCC1Oc2ccc(C)cc2N(CC(=O)N2CCN(c3ccccc3OC)CC2)C1=O (stereo unspecified)	-3	0	1	-1	-1
COc1cc(OC)cc(C(=O)NCCn2ccc3ccccc32)c1	-16	-3	-5	-1	3
COC(=O)Cn1c2ccccc2c2nc3ccccc3nc21	-37*	-2	-2	-1	4
COC(=O)c1cc(Br)c(=O)n(CCN2CCCC2)c1	-7	-6	-8	1	2
SMILES	D1 antagonist	TRHR PAM	D1 PAM	TRHR agonist	D1 agonist
Cc1cc2c(s1)c(C#N)c(C(=O)NCc1ccccc1F)n2C	-30	-5	-6	0	4
Cc1nn(CC(=O)NCc2ccccc2Cl)c(=O)c2nn(-c3ccccc3)c(C)c12	-8	4	-2	0	3
CCc1cccc(-n2nnc(-c3nc(-c4cccs4)no3)c2N)c1	13	21	-1	1	5
O=C1c2[nH]nc(-c3ccccc3O)c2C(c2cccc(OCc3ccccc3)c2)N1CCCO (stereo unspecified)	28	3	6	0	0
COc1cccc(/C=C/C(=O)OCC(=O)NCC2CCCO2)c1 (stereo unspecified)	16	0	-2	0	4
CC(C)(C)OC(=O)N1CCC(c2c(C(=O)NCCCN3CCc4ccccc4C3)cnn2-c2ccccc2)CC1	-2	18	2	0	6
CCc1ccc(C(=O)c2cn(CC(=O)Nc3ccc(F)cc3)c3ccc(OC)cc3c2=O)cc1	11	6	1	2	4
COc1ccccc1NC(=O)Cn1cc(C(=O)c2ccncc2)c(=O)c2cc(C)ccc21	4	-2	-2	0	3
O=C(/C=C/c1ccc2c(c1)OCO2)c1cccnc1	-9	2	1	1	0
Cc1cc(C)c(NC(=O)Cn2c(=O)n(CC(=O)NCCc3ccccc3)c(=O)c3ccccc32)c(C)c1	-5	-6	-1	3	8
O=[N+]([O-])c1ccc(N/N=C2\CC3CC=CC23)cc1 (stereo unspecified)	-31*	-8	-1	0	14
O=C(CSc1n[nH]c(-c2cccs2)n1)N1CCN(S(=O)(=O)c2ccccc2)CC1	-59*	-4	-11	0	7
COC(=O)Cn1c(CN(C)Cc2ccccc2)nc2c1c(=O)n(C)c(=O)n2C	0	-4	4	0	1
Cc1ccc(N(CC(=O)N/N=C/c2cc(C)n(-c3ccccc3C)c2C)S(C)(=O)=O)cc1	-30*	33*	-9	1	0
COc1ccc(C(=O)NCc2ccc3c(c2)CCN3C(=O)c2ccc(Cl)cc2)c(OC)c1	3	2	-1	0	3
CC1=C(C(=O)Nc2ccc(C)cc2C)C(c2cc(Br)ccc2F)n2ncc(C(=O)Nc3ccc(C)cc3)c2N1 (stereo unspecified)	1	-7	-1	3	4
CN1CCN(S(=O)(=O)c2ccc(NC(=O)Nc3cccc(Cl)c3)cc2)CC1	-48*	-2	-9	3	11
O=C(O)CSC1CC(=O)N(c2ccc(Br)cc2)C1=O (stereo unspecified)	-4	40*	-5	0	9
CCCOC(=O)/C(=C\c1ccc([N+](=O)[O-])o1)NC(=O)c1ccccc1	-2	-3	-4	3	2
Cc1c(CN2CCC(CO)(Cc3cccc(C(F)(F)F)c3)CC2)c2ccccc2n1C	7	11	-1	0	82*
CN1CCN(S(=O)(=O)c2ccc(NC(=S)NC(=O)c3ccc(Cl)cc3)cc2)CC1	-57*	0	-16	-1	30*
CC(=O)c1ccc(NC(=O)N2CCN(c3cccc(Cl)c3)CC2)cc1	-51*	3	-8	-2	20
O=C(NC1CC2CCC(C1)N2Cc1ccco1)c1ccccc1 (stereo unspecified)	-40*	7	-25	0	2
COc1ccc(NC(=O)COC(=O)c2ncc(Cl)c(Cl)c2Cl)c(OC)c1	-41*	2	-2	0	0
Cc1ccccc1C(=O)Nc1ccnn1C1CCN(Cc2c(C)n(C)c3ccccc23)CC1	-34*	10	-3	0	12
